Screening results deposited in PubChem by Broad Institute.
aSyn UTR act: Activators via SNCA 5'UTR binding, MLPCN | AID 1814, 2009 | activity score, % (tested at 7.5 µM), hits read low | 300,000 tested, 7.1% active | alpha-synuclein 5'UTR reporter, activators screen; in the data active = activity score below about -60%
* = called active by the depositor. The list is a sample of the results.

SMILES | aSyn UTR act
O=C(Cc1cccs1)Nc1cccc(-c2nc3cc4ccccc4cc3[nH]2)c1 | -92*
O=C(Nc1cc(Cl)cc(Cl)c1)c1cnn2cccnc12 | -97*
COC(=O)/C(=C/c1cccc([N+](=O)[O-])c1)NC(=O)c1ccc(OC)cc1 | -216*
Cc1ccccc1SCCNC(=O)c1ccccc1Br | -107*
O=C(COc1ccccc1)NCCSCc1ccccc1Cl | -64*
Cc1ccnc(NC(=O)c2ccc([N+](=O)[O-])s2)c1 | -238*
Cc1ccccc1Oc1cc(NC(=O)Cn2cnc([N+](=O)[O-])c2)cc([N+](=O)[O-])c1 | -91*
C/C(=N\Nc1ccc(C(=O)O)cc1)c1ccc(-n2ccnc2)cc1 | -70*
COc1cc2[nH]c3c(=O)n4c(nc3c2cc1OC)SCCC4 | -97*
Clc1ccc(-c2n[nH]c3c2Cc2ccccc2-3)cc1Cl | -66*
O=C(Nc1ccc(CN2CCOCC2)cc1)c1ccc(F)cc1 | -117*
Clc1ccccc1Cn1nnc(-c2cccs2)n1 | -100*
Cc1ccc(-c2cnn(-c3cccc([N+](=O)[O-])c3)c2N)cc1 | -105*
N#C/C(=N\Nc1ccccc1)C(=N)N1CCCCCC1 | -171*
COc1cccc(C(=O)Nc2ccccc2F)c1 | -73*
CCCNC(=O)c1cc(-c2ccc3c(c2)OCO3)on1 | -105*
CN1CCN(/N=C/c2cccc(Cl)c2Cl)CC1 | -72*
c1ccc(OCc2nc(-c3ccccc3)no2)cc1 | -202*
O=C(CC(SCc1ccco1)c1ccc(O)cc1)c1cccs1 (stereo not drawn) | -168*
O=C(NCC1CCCO1)c1ccc2c3n(nc2c1)-c1ccccc1CO3 (stereo not drawn) | -103*
COc1ccnc(N2CCN(c3ccccc3)CC2)c1C#N | -80*
Cc1ccc(NC(=O)Nc2cccc(C)n2)c(C)c1 | -104*
COc1ccc2[nH]cc(C(=O)NCCc3ccccc3)c(=O)c2c1 | -71*
O=C(Nc1ccccn1)C(=O)Nc1ccccn1 | -95*
COc1cccc(NC(=O)c2ccc3nsnc3c2)c1 | -151*
SMILES | aSyn UTR act
CCN=C1S/C(=C\c2ccc(O)c(OCC)c2)C(=O)N1CC | 68
COc1ccc(N2CCCC2)c(NC(=O)c2ccc([N+](=O)[O-])o2)c1 | -70*
O=C(Nc1cccc(C(=O)O)c1)Nc1ccc2c(c1)OCO2 | 99
CCNC(=O)O/N=C(\C)c1sc(-c2ccc(Cl)cc2)nc1C | -77*
Cn1/c(=N/N=C/c2ccc(N3CCOCC3)cc2)sc2ccccc21 | -65*
Cc1ccc(-c2nc3ccsc3c(=O)[nH]2)cc1 | -137*
Cc1ccc(NC(=O)C(=O)NC2CCCCC2)cc1 | -149*
O=C(c1ccc2nc(Cc3cccc(Cl)c3)oc2c1)N1CCOCC1 | -99*
CCOc1ccccc1-c1nc(-c2ccc(C)nc2OC)no1 | -207*
O=C(NC(=S)Nc1cccnc1Cl)c1ccco1 | -62*
C=CCn1c(SCC(=O)c2[nH]c(C)c(C(=O)OCC)c2C)nc2scc(-c3ccccc3)c2c1=O | 57
c1cncc(C2Nc3ccccc3-c3nc4ccccc4n32)c1 (stereo not drawn) | -92*
COc1cccc(C2Nc3ccccc3C(=O)N2Cc2ccccc2)c1 (stereo not drawn) | 79
O=C(NCc1cccs1)c1ccc2c(c1)OCCO2 | -70*
O=C1C(c2cc(=O)c3ccccc3[nH]2)=C(O)c2ccccc21 | -118*
COC(=O)c1sccc1NC(=O)/C=C/c1ccc(Cl)cc1Cl | -206*
O=C(Nc1ccc(Cl)cc1C(F)(F)F)c1ccc(Cl)cc1 | -104*
CSc1ccc2c(c1)C(N1CCN(C)CC1)Cc1ccc(F)cc1S2 (stereo not drawn) | 57
CCOc1ccc(NC(=O)Nc2ccc(Br)cn2)cc1 | -105*
Cc1ccc(OCc2cc(C(=O)N3CCC(c4ccccc4Cl)C3)no2)cc1C (stereo not drawn) | -165*
Cc1ccc(-n2ncc3c(SCC(=O)NNC(=O)c4ccco4)ncnc32)cc1 | -106*
COc1ccc(/C(N)=N/OC(=O)c2cccc([N+](=O)[O-])c2)cc1OC | -96*
Cc1cc(C(=O)CSc2ccc(Cl)cc2)cc(C)c1OC(=S)N(C)C | -179*
S=C(Nc1ccc2nsnc2c1)NC1CCCCC1 | -163*
CC(C)(C)c1ccc(OCC(=O)Nc2ccc(-c3nc4cccnc4o3)cc2)cc1 | -135*
SMILES | aSyn UTR act
Cc1ccc(NC(=O)Nc2cc(S(C)(=O)=O)ccc2Cl)cc1 | -77*
Nc1c(C(=O)NCCc2ccccc2)nnn1Cc1ccccc1 | -75*
c1coc(CN2CN=C(Nc3nc4ccccc4s3)NC2)c1 | -81*
O=C(Cn1cnc2ccccc2c1=O)c1ccccc1 | -80*
Cc1cc(N2CCOCC2)nc2ccc(NC(=O)CCC(=O)N3CCCC(C)C3)cc12 (stereo not drawn) | -87*
Cc1ccc(/C=N/NC(=O)c2cccs2)cc1[N+](=O)[O-] | -107*
Cc1nn(-c2ccccc2)c2sc(C(=O)N3CCOCC3)cc12 | -87*
Cc1csc(NC(=O)NCC2CCCC(CNC(=O)Nc3nc(C)cs3)C2)n1 (stereo not drawn) | -66*
O=C1/C(=C/c2ccccc2[N+](=O)[O-])COc2ccccc21 | -114*
CC(C)OC(=O)CSc1nc2c(cc1C#N)CCCCC2 | -166*
Cc1cccc(CN2C(=O)N/C(=C/c3ccc(C)s3)C2=O)c1 | -88*
